From PubChem BioAssay AID1159580 (chemical genetic matrix, 2015)
In all, about 5,500 compounds went through this assay and about 2,000 (36%) were called active. Another 18% or so got no clear call; they are omitted. No stated cut-off is given here; in the data, active means normalized growth mostly below about 0.91 (no sharp cut-off); inconclusive means no clear call, values can overlap the other calls; inactive means mostly above about 0.92. The list shows a part of the results.

Assay: chemical genetic growth profiling, strain panel (AID 1159580);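 further: tested at 20 µM; growth read once vehicle control cultures reached saturation at 30 °C; 1 = growth at the plate median or of vehicle wells; lower values mean less growth of the strain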
Conditions: growth OD

Measured: normalized growth

CC(=O)OCC(=O)[C@@]12OC3(CCCC3)O[C@@H]1CC1C3CCC4=CC(=O)C=C[C@]4(C)[C@@]3(F)[C@@H](O)C[C@@]12C (some centres not stated)
inactive: S. cerevisiae deletion strains, locus YJR075W, strain HOC1, hits give low values 1.01 | S. cerevisiae deletion strains, locus YKL009W, strain mrt4, hits give low values 0.967 | S. cerevisiae deletion strains, locus YKL068W, hits give low values 0.991 | S. cerevisiae deletion strains, locus YKL085W, strain MDH1 (second series), hits give low values 0.994 | S. cerevisiae deletion strains, locus YKL085W, strain MDH1, hits give low values 0.994 | S. cerevisiae deletion strains, locus YKL160W, strain elf1, hits give low values 1.01 | S. cerevisiae deletion strains, locus YKL190W, strain CNB1, hits give low values 0.997 | S. cerevisiae deletion strains, locus YKR001C, strain vps1, hits give low values 0.985 | S. cerevisiae deletion strains, locus YKR026C, strain gcn3, hits give low values 1.02 | S. cerevisiae deletion strains, locus YKR091W, strain srl3, hits give low values 1.01 | S. cerevisiae deletion strains, locus YLL001W, strain dnm1, hits give low values 1 | S. cerevisiae deletion strains, locus YLL026W, hits give low values 1.01 | S. cerevisiae deletion strains, locus YLL041C, strain sdh2, hits give low values 1.02 | S. cerevisiae deletion strains, locus YLR027C, strain aat2, hits give low values 1.01 | S. cerevisiae deletion strains, locus YLR039C, strain RIC1, hits give low values 0.94 | S. cerevisiae deletion strains, locus YLR058C, strain SHM2, hits give low values 1.01 | S. cerevisiae deletion strains, locus YLR102C, strain apc9, hits give low values 0.992 | S. cerevisiae deletion strains, locus YLR113W, strain HOG1, hits give low values 0.989 | S. cerevisiae deletion strains, locus YLR221C, strain rsa3, hits give low values 1.01 | S. cerevisiae deletion strains, locus YLR258W, strain gsy2, hits give low values 1.02 | S. cerevisiae deletion strains, locus YLR262C, strain YPT6 (second series), hits give low values 1 | S. cerevisiae deletion strains, locus YLR262C, strain YPT6, hits give low values 0.961 | S. cerevisiae deletion strains, locus YLR268W, strain sec22, hits give low values 0.958 | S. cerevisiae deletion strains, locus YLR320W, strain mms22, hits give low values 1.02 | S. cerevisiae deletion strains, locus YLR330W, strain CHS5, hits give low values 1.01 | S. cerevisiae deletion strains, locus YLR342W, strain FKS1 (second series), hits give low values 1.05 | S. cerevisiae deletion strains, locus YLR342W, strain FKS1, hits give low values 1.02 | S. cerevisiae deletion strains, locus YLR357W, strain rsc2, hits give low values 1.04 | S. cerevisiae deletion strains, locus YLR370C, strain arc18, hits give low values 1.02 | S. cerevisiae deletion strains, locus YLR371W, strain rom2, hits give low values 0.984 | S. cerevisiae deletion strains, locus YLR384C, strain iki3, hits give low values 1.01 | S. cerevisiae deletion strains, locus YLR418C, strain cdc73, hits give low values 0.944 | S. cerevisiae deletion strains, locus YML016C, strain PPZ1, hits give low values 1.02 | S. cerevisiae deletion strains, locus YML032C, strain rad52, hits give low values 0.968 | S. cerevisiae deletion strains, locus YML120C, strain ndi1, hits give low values 1.02 | S. cerevisiae deletion strains, locus YML124C, strain tub3, hits give low values 0.988 | S. cerevisiae deletion strains, locus YMR058W, strain fet3, hits give low values 1.02 | S. cerevisiae deletion strains, locus YMR078C, strain ctf18, hits give low values 1 | S. cerevisiae deletion strains, locus YMR125W, strain sto1, hits give low values 1.03 | S. cerevisiae deletion strains, locus YMR129W, hits give low values 1.02 | S. cerevisiae deletion strains, locus YMR205C, strain PFK2, hits give low values 1.02 | S. cerevisiae deletion strains, locus YMR223W, strain ubp8, hits give low values 1.01 | S. cerevisiae deletion strains, locus YMR231W, strain pep5, hits give low values 1.01 | S. cerevisiae deletion strains, locus YMR263W, strain SAP30, hits give low values 1.01 | S. cerevisiae deletion strains, locus YMR307W, strain GAS1, hits give low values 1.11 | S. cerevisiae deletion strains, locus YNL067W, strain RPL9B, hits give low values 1 | S. cerevisiae deletion strains, locus YNL071W, strain lat1, hits give low values 1.01 | S. cerevisiae deletion strains, locus YNL128W, strain TEP1, hits give low values 1.03 | S. cerevisiae deletion strains, locus YNL153C, strain GIM3, hits give low values 0.996 | S. cerevisiae deletion strains, locus YNL183C, strain NPR1, hits give low values 0.954 | S. cerevisiae deletion strains, locus YNL209W, strain ssb2, hits give low values 1.01 | S. cerevisiae deletion strains, locus YNL233W, strain BNI4, hits give low values 1.01 | S. cerevisiae deletion strains, locus YNL248C, strain rpa49, hits give low values 0.978 | S. cerevisiae deletion strains, locus YNL250W, strain rad50, hits give low values 0.994 | S. cerevisiae deletion strains, locus YNL271C, strain bni1, hits give low values 0.984 | S. cerevisiae deletion strains, locus YNL298W, strain CLA4, hits give low values 0.982 | S. cerevisiae deletion strains, locus YNL307C, strain MCK1, hits give low values 0.992 | S. cerevisiae deletion strains, locus YNL322C, strain KRE1 (second series), hits give low values 1.03 | S. cerevisiae deletion strains, locus YNL322C, strain KRE1, hits give low values 1.01 | S. cerevisiae deletion strains, locus YNR049C, strain mso1, hits give low values 1.03 | S. cerevisiae deletion strains, locus YNR052C, strain pop2, hits give low values 0.99 | S. cerevisiae deletion strains, locus YOL006C, strain TOP1, hits give low values 1.01 | S. cerevisiae deletion strains, locus YOL012C, strain htz1 0.599 | S. cerevisiae deletion strains, locus YOL147C, strain pex11, hits give low values 1 | S. cerevisiae deletion strains, locus YOR001W, strain rrp6, hits give low values 1.02 | S. cerevisiae deletion strains, locus YOR061W, strain CKA2, hits give low values 1.01 | S. cerevisiae deletion strains, locus YOR069W, strain VPS5, hits give low values 1.01 | S. cerevisiae deletion strains, locus YOR070C, strain gyp1, hits give low values 1.02 | S. cerevisiae deletion strains, locus YOR080W, strain dia2, hits give low values 1.04 | S. cerevisiae deletion strains, locus YOR083W, strain WHI5, hits give low values 0.998 | S. cerevisiae deletion strains, locus YOR106W, strain vam3, hits give low values 1.01 | S. cerevisiae deletion strains, locus YOR136W, strain idh2, hits give low values 0.981 | S. cerevisiae deletion strains, locus YOR144C, strain elg1, hits give low values 0.991 | S. cerevisiae deletion strains, locus YOR184W, strain ser1, hits give low values 0.983 | S. cerevisiae deletion strains, locus YOR231W, strain MKK1, hits give low values 0.963 | S. cerevisiae deletion strains, locus YOR265W, strain rbl2, hits give low values 1.02 | S. cerevisiae deletion strains, locus YOR270C, strain vph1, hits give low values 0.921 | S. cerevisiae deletion strains, locus YOR290C, strain snf2, hits give low values 1.01 | S. cerevisiae deletion strains, locus YOR316C, strain cot1, hits give low values 1 | S. cerevisiae deletion strains, locus YPL051W, strain arl3, hits give low values 1.02 | S. cerevisiae deletion strains, locus YPL055C, strain LGE1, hits give low values 1.01 | S. cerevisiae deletion strains, locus YPL078C, strain atp4, hits give low values 1.01 | S. cerevisiae deletion strains, locus YPL106C, strain sse1, hits give low values 1.1 | S. cerevisiae deletion strains, locus YPL240C, strain hsp82, hits give low values 1.01 | S. cerevisiae deletion strains, locus YPL241C, strain CIN2, hits give low values 1.01 | S. cerevisiae deletion strains, locus YPL256C, strain CLN2, hits give low values 0.975 | S. cerevisiae deletion strains, locus YPR119W, strain clb2, hits give low values 0.982 | S. cerevisiae deletion strains, locus YPR141C, strain kar3, hits give low values 0.989 | S. cerevisiae deletion strains, locus YPR163C, strain tif3, hits give low values 0.98 | S. cerevisiae deletion strains, locus YPR167C, strain met16, hits give low values 0.999 | S. cerevisiae deletion strains, strain wtn01, hits give low values 0.98 | S. cerevisiae strains, strain wild type, hits give low values 1.01
